From PubChem BioAssay come the findings set out here.

Experiment [1] concerns the target Albumin (Bos taurus) (UniProt P02769). In words: compounds binding labelled BSA control protein – biochemical, small-molecule microarray, Alexa647 label, 635/667 nm fluorescence, artefact control for SMM control protein annotation, profiling panel (AID 1118).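 Further: score merges 667 nm emission intensity and signal-to-noise per printed compound spot.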 Conditions: BSA-A647 binding, fluorescence 635 nm, higher = more signal.
A short description of experiment [2]: probe aXIP binding to arrayed compounds – biochemical, NeuroSMM set, 635/667 nm fluorescence, primary screen (AID 1119).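 Further: probe is the protein aXip251-270 applied at 1 µg/mL to compound-printed slides; binding of probe to printed compounds measured as 667 nm fluorescence plus signal to noise.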 Conditions: small-molecule microarray, higher = more signal, called active from +8 up or from −8 down.
The nature of experiment [3]: probe aNOTCH3 binding on compound microarray – biochemical, small-molecule microarray, 635/667 nm fluorescence, primary screen (AID 1120).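 Further: probe is a biotin-tagged antibody raised against NOTCH3 rather than NOTCH3 protein; score merges spot fluorescence near 667 nm with spot signal to noise.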 Conditions: higher = more signal.
Experiment [4] is described as follows: probe aNOTCH2 binding on compound microarray – biochemical, small-molecule microarray, 635/667 nm fluorescence, primary screen (AID 1121).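 Further: score merges feature fluorescence read at 667 nm with its signal to noise.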 Conditions: higher = more signal.
For experiment [5], the target named is Carbonic anhydrase 2 (Homo sapiens) (UniProt P00918). In words: compounds binding carbonic anhydrase 2 – biochemical, small-molecule microarray, Alexa647-labelled CAII, profiling panel (AID 1122). Conditions: CAII-A647 binding fluorescence, higher = more signal.
Experiment [6] can be described thus: COS7 lysate on small-molecule microarray, probe aHis, 635 nm (AID 1123).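 Further: z-score combines 667nm fluorescence intensity with signal-to-noise per printed compound spot.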 Conditions: COS7 cell lysate, fluorescence, higher = more signal.
Experiment [7] is described as follows: probe aLAP1 signal on lysate-treated microarray – cell lysate, small-molecule microarray, COS7 lysate, primary screen (AID 1124).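 Further: lysate comes from COS7 cells expressing LAP1 and is applied at 0.3 µg/mL; score merges spot fluorescence near 667 nm with signal-to-noise over triplicate slides.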 Conditions: probe aLAP1, fluorescence, higher = more signal.
Experiment [8] concerns Sam68 (KHDRBS1). In words: compounds binding KHDRBS1 protein – biochemical, small-molecule microarray, 635 nm fluorescence, primary screen (AID 1125).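 Further: score merges 667 nm channel intensity with signal to noise over triplicate slides.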 Conditions: higher = more signal.
Experiment [9] has as its system Chordin-like protein 2 (CHRDL2). In words: compounds binding chordin-like 2 – biochemical, small-molecule microarray, 635 nm fluorescence, primary screen (AID 1126).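 Further: printed compound slides probed with Chrdl2 protein at 4 µg/mL for 1 h at 4 C; score merges 667 nm emission intensity with signal to noise over three replicate slides.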 Conditions: fluorescence 635 nm, higher = more signal.
Experiment [10] deals with Concanavalin-A (Canavalia ensiformis) (UniProt P02866). In words: compounds binding concanavalin A lectin – biochemical, small-molecule microarray, Alexa647 label, 635 nm, artefact control for SMM control protein annotation, primary screen (AID 1127).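 Further: z combines 667 nm emission intensity with signal-to-noise across three replicate slides.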 Conditions: ConA-A647 binding fluorescence, higher = more signal.

SMILES strings stand for the structures. The source made the active and inactive calls.

Albumin (Bos taurus), sequence (P02769 whole entry, looked up): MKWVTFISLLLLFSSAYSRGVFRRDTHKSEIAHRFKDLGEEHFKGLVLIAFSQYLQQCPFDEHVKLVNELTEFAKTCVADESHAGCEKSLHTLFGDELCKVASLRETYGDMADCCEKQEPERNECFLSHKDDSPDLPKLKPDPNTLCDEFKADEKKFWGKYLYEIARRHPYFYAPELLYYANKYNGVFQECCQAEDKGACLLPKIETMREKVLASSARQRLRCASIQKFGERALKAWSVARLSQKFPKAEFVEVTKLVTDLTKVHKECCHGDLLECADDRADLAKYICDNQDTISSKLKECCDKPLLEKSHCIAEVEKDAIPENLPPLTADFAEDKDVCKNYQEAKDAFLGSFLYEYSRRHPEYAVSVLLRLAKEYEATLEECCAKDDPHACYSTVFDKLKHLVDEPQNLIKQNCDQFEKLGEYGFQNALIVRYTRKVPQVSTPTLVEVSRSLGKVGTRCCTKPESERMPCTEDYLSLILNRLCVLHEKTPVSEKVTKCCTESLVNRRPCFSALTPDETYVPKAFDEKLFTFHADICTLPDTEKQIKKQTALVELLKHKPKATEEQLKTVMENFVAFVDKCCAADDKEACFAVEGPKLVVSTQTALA
Concanavalin-A (Canavalia ensiformis), sequence (P02866 whole entry, looked up): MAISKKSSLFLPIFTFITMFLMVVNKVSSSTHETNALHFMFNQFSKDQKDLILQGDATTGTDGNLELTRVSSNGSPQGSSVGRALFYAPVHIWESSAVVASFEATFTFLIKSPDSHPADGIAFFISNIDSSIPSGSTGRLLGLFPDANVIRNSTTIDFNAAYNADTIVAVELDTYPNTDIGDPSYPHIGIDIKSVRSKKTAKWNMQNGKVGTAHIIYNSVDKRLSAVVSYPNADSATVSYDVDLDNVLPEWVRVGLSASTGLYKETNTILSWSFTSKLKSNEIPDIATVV

Consider `OCCCC1=CC(c2ccc(CN3CCCC3)cc2)N(Cc2sc3ccccc3c2Cl)CC1` (stereo not given), for which the composite z-score in experiment [1] is -0.38; in [3], 0.191; in experiment [4], -0.0293; in [5], 0.483; in experiment [6], 0.504; in [7], -0.456. Also, the figures for the composite z-score in experiment [8], in [9] and in [10] were 0.982, 0.608 and 0.913, respectively. In experiment [2], the composite Z-score is -0.404 (inactive).
Consider `CN1C(=O)C2C=CC(C(O)c3cccc(O)c3)N(Nc3ccccc3)C2C1=O` (stereo not given), for which the composite z-score in experiment [1] was 0.976; in experiment [3] it was 0.17; in experiment [4], -0.14; in experiment [5], 0.552; in experiment [6] it was 0.247; in experiment [7], -0.279. For the same molecule, the values for the composite z-score in experiment [8], in experiment [9] and in experiment [10] were -0.172, -0.246 and 0.312, respectively. For the same molecule, the composite Z-score in experiment [2] was 0.501 (inactive).
With `NC(=O)NCC#Cc1ccc2c(c1)[C@]1(C(=O)N2)[C@H](C(=O)NC[C@H](O)c2ccccc2)[C@H]2C(=O)O[C@H](c3ccccc3)[C@H](c3ccccc3)N2[C@@H]1c1ccc(OCCO)cc1`, the composite z-score is -0.397 in [1]; 0.233 in [3]; -0.0449 in experiment [4]; 0.377 in experiment [5]; 0.791 in experiment [6]; 0.587 in [7]. The composite z-score was 1.01 in experiment [8], -0.0806 in experiment [9] and 0.798 in experiment [10]. In addition, the composite Z-score in [2] was 0.491 (inactive).
On to `Cc1cc(C)c(C(O)C2C=CC3C(=O)NC(=O)C3N2Nc2ccc(Cl)cc2Cl)c(C)c1` (stereo not given), for which the composite z-score in experiment [1] is 0.961; in experiment [3], 0.396; in [4], -0.0125; in [5] it was 0.575; in experiment [6] it was 2.94; in experiment [7] it was 0.772. The composite z-score in [8] is 1.1; in [9], -0.48; in experiment [10], 1.09. Besides, the composite Z-score in experiment [2] is 0.234 (inactive).
As to `CCOC(=O)C1=CC[C@@H](c2cccc(Cl)c2)N(S(=O)(=O)c2ccc(C)cc2)C1`, the composite z-score is 0.839 in experiment [1]; -0.0661 in experiment [3]; -0.0488 in experiment [4]; 0.685 in [5]; 2.15 in experiment [6]; 0.568 in experiment [7]. The composite z-score in experiment [8] was 0.674; in experiment [9] it was 0.0917; in experiment [10], 0.721. The composite Z-score in [2] is -0.659 (inactive).
On to `COc1ccc(CN(C2=CC[C@@]3(C(N)=O)C(=O)C(Cl)=C(Cl)C(=O)[C@@]3(C#N)C2)S(=O)(=O)c2ccc(Br)cc2)cc1`, for which the composite z-score in [1] was 1; in experiment [3] it was -0.128; in [4], -0.0273; in experiment [5], 0.863; in [6], 1.84; in experiment [7], 0.834. In addition, the composite z-score in experiment [8] is 0.295; in [9], -1.54; in experiment [10] it was 0.0331. Also, in experiment [2], the composite Z-score was 0.317 (inactive).
Regarding `N#Cc1ccc(C(O)C2C=CC3C(=O)N(c4ccccc4)C(=O)C3N2Nc2ccccc2)cc1` (stereo not given), the composite z-score in experiment [1] came to 1.01; in experiment [3] it was 0.194; in experiment [4], 0.0675; in experiment [5] it was 0.722; in experiment [6] it was 1.59; in [7] it was 0.736. Further, the values for the composite z-score in experiment [8], in [9] and in experiment [10] were 0.195, -0.111 and 0.73, respectively. For the same molecule, the composite Z-score in experiment [2] was 0.115 (inactive).
Regarding `O=C1O[C@H](c2ccccc2)[C@H](c2ccccc2)N2[C@H]1[C@@H](C(=O)Nc1nc3ccccc3s1)[C@]1(C(=O)Nc3ccc(C#CC4(O)CCCCCC4)cc31)[C@H]2c1ccccc1OCCO`, the composite z-score in experiment [1] is 0.743; in experiment [3], 0.0459; in [4], -0.0454; in [5], 0.461; in [6] it was 1.82; in [7], 0.398. In addition, the composite z-score was found to be 1.3 in experiment [8], 0.413 in [9] and 1.07 in experiment [10]. The composite Z-score in experiment [2] was -0.305 (inactive).
Regarding `COCC1=C2[C@@H](CCc3ccccc3)OB(O)C[C@@H]2[C@@H]2C(=O)C=CC(=O)[C@@H]2C1`, the composite z-score is 0.739 in experiment [1]; 0.334 in experiment [3]; -0.12 in experiment [4]; 0.295 in experiment [5]; 0.883 in experiment [6]; 0.481 in [7]. Further, the composite z-score in [8] stood at 1.31; in [9] it was 0.0197; in [10], 1.02. Further, the composite Z-score in [2] is -0.228 (inactive).
As for `COC(=O)[C@@]1(Cc2ccccc2)[C@H]2c3cc(C(=O)N(C)C)n(CCc4ccc(O)c(OC)c4)c3C[C@H]2CN1C(=O)c1ccccc1`, the composite z-score came to 0.374 in experiment [1]; 0.742 in experiment [3]; 0.401 in [4]; 0.126 in experiment [5]; 0.316 in experiment [6]; 0.638 in experiment [7]. Also, the composite z-score in [8] is 0.169; in [9], 0.314; in experiment [10], 0.151. The composite Z-score in experiment [2] was -0.372 (inactive).
Turning to `O=C1OCCC=C[C@H]2OC34C=CCN(Cn5nnc6ccccc65)C(=O)[C@H]3N(CCCCCCO)C(=O)[C@@H]4C12` (stereo not given in full), the composite z-score in experiment [1] was -0.587; in experiment [3], -0.429; in experiment [4], -0.0532; in experiment [5] it was 0.875; in [6], -0.591; in experiment [7] it was 0.755. Moreover, the composite z-score is -0.365 in [8], -1.31 in experiment [9] and -0.718 in [10]. Moreover, the composite Z-score in experiment [2] is 0.688 (inactive).
Regarding `O=C1O[C@@H](c2ccccc2)[C@@H](c2ccccc2)N2[C@@H](c3ccccc3OCCO)[C@]3(C(=O)Nc4ccc(C#CCCO)cc43)[C@@H](C(=O)N3CCCCCCC3)[C@H]12`, the composite z-score was found to be 0.366 in experiment [1]; 2.26 in experiment [3]; 1.23 in [4]; 0.972 in experiment [5]; 5.27 in experiment [6]; 1.6 in experiment [7]. The composite z-score in [8] was 1.3; in experiment [9], 1.72; in experiment [10] it was 1.2. The composite Z-score in experiment [2] is 10.6 (active).
Turning to `O=C(NCCCCCNC(=O)/C(Cc1ccccc1)=N/O)OCc1ccccc1`, the composite z-score was -0.0396 in experiment [1]; -0.165 in [3]; -0.195 in [4]; -0.162 in [5]; -0.564 in [6]; 0.148 in [7]. In addition, the composite z-score in experiment [8] was -0.0603; in [9], 0.366; in [10], -0.485. Further, the composite Z-score in experiment [2] was -0.136 (inactive).
Regarding `CC(C)OC(=O)C=C1C[C@@H](c2ccc(C(F)(F)F)cc2)O[C@@H](c2ccc(C(F)(F)F)cc2)O1`, the composite z-score in [1] was 0.856; in experiment [3], -0.102; in experiment [4], -0.128; in experiment [5] it was 0.717; in experiment [6], 2.61; in experiment [7], 0.35. In addition, the composite z-score in [8] is 0.886; in [9], -0.782; in experiment [10] it was 1.09. Besides, the composite Z-score in experiment [2] is -0.451 (inactive).
On to `C=C(/C(=C/C[C@@H](OC(C)=O)c1cccc(OCCO)c1)c1cc(C(=O)OC)ccc1OC)C(C)C`, for which the composite z-score in [1] was 0.805; in experiment [3], -0.0014; in experiment [4], -0.177; in [5], 0.447; in experiment [6] it was 0.206; in [7] it was 0.0418. Also, the results for the composite z-score in experiment [8], in experiment [9] and in experiment [10] were 0.531, 0.0865 and 0.574, respectively. For the same molecule, in experiment [2], the composite Z-score is 0.142 (inactive).
As to `COC(=O)[C@@]1(Cc2ccc(OC)cc2)[C@H]2c3cc(C(=O)N(C)C)n(C[C@H](O)CO)c3C[C@H]2CN1C(=O)c1ccccc1`, the composite z-score was 0.956 in experiment [1]; 0.301 in experiment [3]; 0.462 in [4]; 0.782 in experiment [5]; 2.24 in [6]; 0.828 in experiment [7]. Also, the composite z-score in experiment [8] is 0.833; in experiment [9], -1.29; in experiment [10], 0.863. Also, in [2], the composite Z-score was -0.312 (inactive).
